Assay results published in PubChem BioAssay AID1159580 (chemical genetic matrix, 2015).
About 2,000 (36%) of roughly 5,500 compounds were called active. Roughly 18% stayed inconclusive and do not appear here. Cut-off read from the data, not from the text of the source: active = normalized growth mostly below about 0.91 (no sharp cut-off); inconclusive = no clear call, values can overlap the other calls; inactive = mostly above about 0.92. The list shows a part of the results.

Experiment: chemical genetic growth profiling, strain panel (AID 1159580);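 note: tested at 20 µM; growth read once vehicle control cultures reached saturation at 30 °C; 1 = growth at the plate median or of vehicle wells; lower values mean less growth of the strain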
Settings: S. cerevisiae deletion strains, growth OD

Measured: normalized growth

COC(=O)CCCOc1ccc(Cl)cc1Cl
inactive: locus YAL013W, strain DEP1, active compounds read low 0.986 | locus YAL021C, strain ccr4, active compounds read low 0.988 | locus YAL026C, strain drs2, active compounds read low 0.966 | locus YAL030W, strain snc1, active compounds read low 0.968 | locus YBL061C, strain skt5, active compounds read low 0.952 | locus YBR009C, strain hhf1, active compounds read low 0.955 | locus YBR021W, strain FUR4, active compounds read low 0.931 | locus YBR023C, strain chs3, active compounds read low 0.96 | locus YBR171W, strain sec66, active compounds read low 0.916 | locus YBR229C, strain ROT2, active compounds read low 0.993 | locus YBR231C, strain swc5, active compounds read low 0.964 | locus YBR279W, strain paf1, active compounds read low 0.961 | locus YCL011C, strain gbp2, active compounds read low 0.967 | locus YCL016C, strain dcc1, active compounds read low 0.959 | locus YCL029C, strain bik1, active compounds read low 1 | locus YCL061C, strain MRC1, active compounds read low 0.953 | locus YCL069W, strain vba3, active compounds read low 0.962 | locus YCR088W, strain abp1, active compounds read low 0.955 | locus YDL005C, strain med2, active compounds read low 0.958 | locus YDL035C, strain GPR1, active compounds read low 1 | locus YDL040C, strain nat1, active compounds read low 0.954 | locus YDL074C, strain BRE1, active compounds read low 0.999 | locus YDL101C, strain DUN1, active compounds read low 1.02 | locus YDL134C, strain PPH21, active compounds read low 0.998 | locus YDL185W, strain tfp1, active compounds read low 0.988 | locus YDL192W, strain arf1, active compounds read low 0.996 | locus YDR001C, strain nth1, active compounds read low 0.967 | locus YDR069C, strain doa4, active compounds read low 0.967 | locus YDR101C, strain arx1, active compounds read low 0.987 | locus YDR137W, strain rgp1, active compounds read low 0.899 | locus YDR150W, strain NUM1, active compounds read low 0.989 | locus YDR159W, strain sac3, active compounds read low 0.956 | locus YDR162C, strain NBP2, active compounds read low 0.991 | locus YDR195W, strain ref2 0.972 | locus YDR297W, strain sur2, active compounds read low 0.961 | locus YDR318W, strain mcm21, active compounds read low 0.993 | locus YDR334W, strain swr1, active compounds read low 0.974 | locus YDR335W, strain msn5, active compounds read low 0.968 | locus YDR388W, active compounds read low 0.992 | locus YDR392W, strain spt3, active compounds read low 0.902 | locus YDR502C, strain sam2, active compounds read low 0.995 | locus YEL003W, strain gim4, active compounds read low 0.966 | locus YEL037C, strain rad23, active compounds read low 0.968 | locus YEL061C, strain CIN8 (second series), active compounds read low 0.961 | locus YEL061C, strain CIN8, active compounds read low 0.985 | locus YER015W, strain faa2, active compounds read low 0.959 | locus YER016W, strain bim1, active compounds read low 0.964 | locus YER110C, active compounds read low 0.995 | locus YER111C, strain swi4, active compounds read low 0.956 | locus YER155C, strain BEM2 (second series), active compounds read low 0.922 | locus YER155C, strain BEM2, active compounds read low 0.984 | locus YER167W, strain BCK2, active compounds read low 1 | locus YFR010W, strain ubp6, active compounds read low 0.974 | locus YGL078C, strain dbp3, active compounds read low 0.983 | locus YGL086W, strain mad1, active compounds read low 0.991 | locus YGL167C, strain pmr1, active compounds read low 0.953 | locus YGL173C, strain kem1, active compounds read low 0.948 | locus YGL227W, strain vid30, active compounds read low 0.95 | locus YGL240W, strain doc1, active compounds read low 0.949 | locus YGL248W, strain PDE1, active compounds read low 1 | locus YGL253W, strain hxk2, active compounds read low 0.965 | locus YGR078C, strain PAC10, active compounds read low 0.991 | locus YGR135W, strain pre9, active compounds read low 0.994 | locus YGR229C, strain SMI1, active compounds read low 0.994 | locus YGR252W, strain gcn5, active compounds read low 0.977 | locus YHR013C, strain ard1, active compounds read low 0.958 | locus YHR027C, strain rpn1, active compounds read low 0.975 | locus YHR030C, strain SLT2, active compounds read low 0.994 | locus YHR079C, strain IRE1 (second series), active compounds read low 1 | locus YHR094C, strain hxt1, active compounds read low 0.985 | locus YHR129C, strain ARP1, active compounds read low 0.994 | locus YHR142W, strain chs7, active compounds read low 0.965 | locus YHR200W, strain rpn10, active compounds read low 0.996 | locus YIL066C, strain RNR3, active compounds read low 0.993 | locus YIL073C, strain SPO22, active compounds read low 1.07 | locus YIL125W, strain kgd1, active compounds read low 0.983 | locus YIR030C, strain dcg1, active compounds read low 0.994 | locus YJL092W, strain hpr5, active compounds read low 0.957 | locus YJL095W, strain BCK1 (second series), active compounds read low 0.955 | locus YJL095W, strain BCK1, active compounds read low 0.942 | locus YJL115W, strain asf1, active compounds read low 0.967 | locus YJL129C, strain trk1, active compounds read low 0.931 | locus YJL134W, strain LCB3, active compounds read low 0.995 | locus YJL154C, strain vps35, active compounds read low 0.971 | locus YJL164C, strain tpk1, active compounds read low 0.964 | locus YJL166W, strain qcr8, active compounds read low 0.955 | locus YJL168C, strain set2, active compounds read low 1.01 | locus YJL187C, strain SWE1 (second series), active compounds read low 1 | locus YJL187C, strain SWE1, active compounds read low 0.973
